From ChEMBL document CHEMBL3988442, “University of Dundee, Small-Polar-MMV Screening Library” (2021)
In all, about 69,000 compounds went through this assay and about 420 (0.61%) showed an effect of 50% or more. The sample holds strong results, similar compounds and a random draw of the others, so the mix is not that of the screen.

target: T1, Histidine--tRNA ligase (Leishmania infantum) (UniProt A4I591); test: Leishmania infantum Histidine tRNA synthetase (LdHisRS); format: functional; design: scale not given: in the data most compounds retested in dose-response had high values; details: 30 µM
T1 sequence (whole entry): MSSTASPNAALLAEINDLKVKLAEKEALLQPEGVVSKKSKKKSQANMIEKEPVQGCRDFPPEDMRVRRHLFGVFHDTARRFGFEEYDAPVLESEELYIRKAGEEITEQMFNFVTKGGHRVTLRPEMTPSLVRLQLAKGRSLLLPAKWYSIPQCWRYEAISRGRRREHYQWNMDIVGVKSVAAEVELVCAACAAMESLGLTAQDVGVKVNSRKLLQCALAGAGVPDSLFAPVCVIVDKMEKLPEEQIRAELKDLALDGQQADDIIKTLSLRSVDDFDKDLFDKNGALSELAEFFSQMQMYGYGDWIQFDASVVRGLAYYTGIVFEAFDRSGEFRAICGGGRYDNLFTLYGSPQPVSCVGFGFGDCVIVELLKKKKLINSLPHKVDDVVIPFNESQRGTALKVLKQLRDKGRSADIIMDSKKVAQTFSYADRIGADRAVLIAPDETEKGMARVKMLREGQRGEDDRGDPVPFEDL

Compound	Percent Effect [%]
CC(C)CN1C[C@@H]2OCC(=O)N(Cc3nccn3C)[C@@H]2C1	23
c1cncc(-c2ccc3c(c2)CCC32CCN(Cc3ccco3)CC2)c1	44
CCCN(CCc1ccccn1)C(=O)CCc1cnn(C)c1	1.21
Cc1nnc(NCCc2coc(-c3ccccc3)n2)c(C#N)c1C	51.4
COc1ccccc1C(=O)NC(c1ccccn1)[C@H]1CC[C@H](CN)CC1 (stereo not given in full)	88.4
Cc1c(Cl)cccc1NC(=O)Cn1cc(C(=O)O)ccc1=O	55
CN(C)S(=O)(=O)N1C[C@H]2C[C@H](C(=O)NCc3ccccc3)[C@@H](C1)O2	3.64
CC(C)C(C)NC(=O)Nc1cccn(C)c1=O (stereo not given)	63.4
CC(=O)N1CC[C@H]2CC(=O)N(CCc3c[nH]cn3)CC[C@H]2C1	9.46
Nc1cc(N2CCCC(COc3ccc(F)cc3)C2)nc(N)n1 (stereo not given)	24.1
COC[C@@]12CCO[C@@H]1CCN(Cc1ccc(C)s1)C2	-2
Cc1noc(C)c1CNc1cccc(C(=O)N2CCCC(O)C2)c1 (stereo not given)	27.4
O=C([C@H]1CN(Cc2ccoc2)C[C@H]2OCC[C@@H]12)N1CCCCO1	22.2
CC(C)N(C)C[C@H]1OC[C@@H]2CCN(Cc3cccc(C#N)c3)C[C@@H]21	10
O=C(C1CCC1)N1CCN(Cc2ccccc2F)[C@H]2CS(=O)(=O)C[C@H]21	23.3
O=C([C@H]1COC[C@H]2CN(CC3CC3)C[C@H]21)N1CCOCC1	10.3
Cc1nc(CCN)cc(N2CCC(O)(c3ccccc3)C2)n1 (stereo not given)	7.04
COc1ncccc1CN1C[C@@H]2COC[C@]2(COc2cccnc2)C1	20.5
Cc1cccc(-c2noc(CN3CCc4nn(C)c(=O)cc4C3)n2)c1	87.8
Cn1nc2c(cc1=O)CN(c1ncnc3ccsc13)CC2	100
Cc1nnsc1CN1C[C@H]2CC[C@@H]1CN(Cc1ccc(F)cc1)C2	8.33
CNc1cc(-c2ccc(COCCN)cc2)c2cc[nH]c2n1	20.5
O=C(Nc1cccnc1)[C@H]1C[C@@H]2CN(Cc3ccc(F)cc3)C[C@H]1O2	10

Compound	Percent Effect [%]
CC(C)CNc1nc(C(=O)/N=c2\[nH]nc(C(C)(C)C)s2)cs1	1.91
Cc1cccc(NC(=O)c2[nH]nc(C(C)C)c2Br)n1	12.5
CNc1nc2c(s1)C(c1cc(Cl)ccc1F)CC(=O)N2 (stereo not given)	42.5
O=C([C@@H]1C[C@@H]2CCN(C3CCOCC3)C[C@@H]2O1)N1CCOCC1	8.33
c1coc(-c2[nH]c3ncccc3c2CN2CCCOCC2)c1	30.4
Cc1ccc(NC(=O)Nc2c(O)oc3ccccc3c2=O)cc1C	16.1
Cn1cc(CN2CC[C@H]3O[C@H](C(=O)NCc4ccco4)CC[C@H]32)cn1	9.43
CC(C)NC(=O)[C@]12COC[C@H]1CN(Cc1cnn(C)c1)C2	12.5
CC(C)c1cc(N2CC[C@H](F)C2)n2nccc2n1	22.2
Cc1nc(CN2CCc3nc(N4CCCC4)nc(NC(C)C)c3C2)cs1	92.3
Cn1ccnc1Sc1ccc(N)cn1	91
O=C(c1ccco1)N1C[C@H]2CCCN(Cc3ccc(F)cc3)[C@H]2C1	10.9
CCC(C#N)NC(=O)c1sccc1OC (stereo not given)	10.6
Cn1nc2c(cc1=O)CN(CC(=O)Nc1nncs1)CC2	6.06
Cc1c(CN2CCOCC2)c(O)n(CCc2ccccc2)c(=O)c1C#N	60.5
CC(C)CS(=O)(=O)N1C[C@H]2C[C@H](C(=O)NCc3ccccc3)[C@@H](C1)O2	5.83
FC(F)(F)c1cccc(C2(CNCc3cc[nH]c3)CCOCC2)c1	12.7
NC(=O)CN1CCN(CC2CC2)c2ccccc21	56.2
Cc1cc(=O)n(CC(=O)Nc2cccc(Cl)c2)nc1C	2.4
COc1ncccc1C(=O)N1CC[C@H]2C[C@@H](c3noc(C)n3)O[C@@H]2C1	46.1
CC(C)=CCN1C[C@H]2CC[C@@H]1CN(C(=O)Cn1c(C)cc(C)nc1=O)C2	23.8
Cn1nc2c(cc1=O)CN(Cc1coc(-c3ccccc3)n1)CC2	44.7
CC1CCN(S(=O)(=O)c2cccn(CC(=O)N3CCOCC3)c2=O)CC1	-7.77

Compound	Percent Effect [%]
NC(=O)CS(=O)(=O)Cc1csc(-c2ccc(F)cc2)n1	16.9
CCCN(C(=O)c1cnccn1)c1nc2c(s1)CCc1c-2cnn1C	94.8
CC1=C(C#N)C(=O)NC(=O)/C1=C\c1c(C)nn(-c2ccccc2)c1O	43.3
COc1c(C(=O)N2CCC(CSc3ccccc3)C2)c(C)nn1C (stereo not given)	19.2
CCC1=NOC(CNCc2cnc(-c3ccccc3C)s2)C1 (stereo not given)	61.7
CCn1ncnc1C1CC(=O)NCc2nc(N3CCCC3)sc21 (stereo not given)	15.7
Cc1cc(-c2c(C)c(-c3cnn(C)c3)nc(N)c2C#N)oc1C	22.4
COc1ccc(N2CCC(N3CCOC(C(F)(F)F)C3)CC2)cc1 (stereo not given)	14.3
Cc1cccc(COC[C@H]2CC[C@H]3[C@H](CCN3C(=O)CC3CC3)O2)n1	13.9
CN1CCC(O)(CCNC(=O)[C@@]23CNC[C@@H]2CN(C2CCCC2)C3)CC1	10.3
Cn1nc2c(cc1=O)CN(Cc1nc(-c3cccs3)no1)CC2	20.3
COCCN1C(=O)CC[C@]12CC[C@@H](NC(=O)c1cnccn1)CC2	-179
Cc1occc1C(=O)N1C[C@@H]2[C@@H](C1)OCC(=O)N2Cc1cccnc1	11.5
O=C(Cc1ccccc1)N1CC[C@@H]2CNS(=O)(=O)[C@@H]2CC1	28.1
Cn1cc(NS(=O)(=O)c2ccc(OC(F)(F)F)cc2)ccc1=O	82
Cc1cccc(CN2C(=O)CC[C@@H]3[C@H]2CCN3Cc2ccc(C)s2)n1	8.03
CN(Cc1ccc2c(c1)OCO2)C(=O)c1ccc(=O)n(C)c1	5.33
Cc1csc(NC(=O)CN2CCc3nn(C)c(=O)cc3C2)n1	24.2
CCC[C@@H]1CN(C(=O)c2ccccc2C(C)=O)C[C@H]1N(C)C	8.57
CC(=O)c1c(C)nn(CC(=O)Nc2ccc(Br)cc2)c1C	71.3
Cc1cnc(N2C[C@H]3C[C@H](C(=O)N4CCN(C)CC4)N(C)[C@H]3C2)nc1	5.05
CNC(=O)[C@@]12CCCN(c3ncccn3)[C@@H]1CN(c1ncc(F)cn1)C2	16.8
NC(=O)c1ccc(N2CCCCC2)c(NC(=O)c2cc(Br)ccc2Cl)c1	80.7

Compound	Percent Effect [%]
CN(C)C(=O)Cc1ccccc1NCc1cccc2cccnc12	13.6
Cc1ccc(CN2CC[C@@H]3OCCN(S(C)(=O)=O)[C@H]3CC2)s1	7.55
COc1cc(CCC(C)O)c(OC)c2c1OCO2 (stereo not given)	0
CCn1nc2c(cc1=O)CN(Cc1nc3ccccc3o1)CC2	12.9
Cc1ccc(C(=O)N2CCO[C@H]3[C@H](OCCN(C)C)CC[C@@H]32)cn1	9.72
COc1ccc(N)c(N2CCN(C(C)=O)CC2)n1	61.6
O=C(NC1CC1)[C@H]1COC[C@H]2CN(c3ncc(F)cn3)C[C@H]21	12
Cc1nn(C)cc1NC(=O)CC1CCN(CCc2ccccc2)CC1	5.67
CCC(=O)N(C)Cc1cccc(OC(C)C)c1	4.46
COc1ccc(CN2CCO[C@H]3[C@H](Oc4ccccn4)CC[C@@H]32)cc1	25.7
CCCN(C(=O)c1ccncc1)c1nc2c(s1)CCc1c-2cnn1C	82.3
O=C1CCCC2=C1C(c1ccc(F)cc1F)Nc1nonc1N2 (stereo not given)	14.6
Cc1cc(N2CCN(CCO)CC2)nc(-c2ccncc2)n1	20
Cc1nnc(N2C[C@H](C(=O)NCC3CC3)[C@@H]3CCO[C@@H]3C2)s1	2.91
Cc1cccc2c1nc(COCC(=O)O)n2-c1cnc(N)cn1	68.3
Cn1nc2c(cc1=O)CN(Cc1nc(-c3ccoc3)no1)CC2	16
Cc1nnsc1CNC(=O)Nc1cccc(N2CCN(C)C2=O)c1	11.8
CSc1ccccc1C(=O)N1C[C@H]2CC[C@@H]1CN(C(=O)C1CCC1)C2	14.5
Cc1cc(N2CCC(Cc3ccccc3)CC2)ncn1	21.4
CC1=N[C@@]2(CC[C@@H]3CN(CC(=O)N(C)C)C[C@@H]32)C(=O)N1CC1CC1	23.1
O=C(c1cncc(N2CCC3(CCCNC3)C2)n1)N1CCCC1 (stereo not given)	56.7
CN(C)c1cccc(C(=O)N2C[C@H]3CC[C@@H]2CN(C(=O)C2CCC2)C3)c1	18.4
O=C(C1CCCC1)N1C[C@@H]2CCN(c3cnccn3)C[C@@H]2C1	30.3

Compound	Percent Effect [%]
CCc1ccc2c(C3CN(CC4CCC4)C3)ncn2c1	69.8
Cc1cc(C(=O)NCc2cccnc2N2CCc3ccccc3C2)[nH]n1	21.4
O=c1[nH]c2cc3c(cc2cc1CN1CCCC1c1ccccn1)CCC3 (stereo not given)	43.4
CCOc1ccc(C(=O)N2C[C@H]3CC[C@@H]2CN(C)C3)cc1OCC	15.1
Cn1nc2c(cc1=O)CN(CC1CCCCO1)CC2 (stereo not given)	104
N#Cc1ccc(CNCC2(c3ccccc3)CCOCC2)cc1	42.9
c1coc(CN2C[C@H](OCC3CCOCC3)[C@H]3COC[C@H]32)c1	9.02
CS(=O)(=O)N1C[C@@H]2COC[C@]2(COCC(=O)N2CCCC2)C1	2.73
Cc1ccc(N2CCCC(NCc3ccc(C)s3)C2)nn1 (stereo not given)	12.3
CCN(CC)CCNC(=O)CCc1c(C)nn(-c2ccc(Cl)cc2)c1C	7.92
c1ccc2c(c1)CCN(c1ncnc3sc4c(c13)CCNC4)C2	15.1
COc1ncc(-c2c(C#N)c(N)nc3c2CCc2[nH]ccc2-3)cn1	95.7
COc1cc(C)ccc1OCCN1CC[C@@]2(O)CCNC[C@H]2C1	12.3
Cc1ccc(CN2CC[C@@H]3[C@@H](CO[C@H]3CN(C)C)C2)o1	10
COCc1nc2cc(NCc3csc(C)n3)ccc2o1	29.5
O=C(NCCNc1ncccn1)c1ccc(Br)cc1	18.4
CN(CCCOc1ccccc1Cl)C(=O)CN1C(=O)CCNC1=O	14.2
CCC1=NN2C(=N)/C(=C\c3cccn3-c3ccc(Br)cc3)C(=O)N=C2S1	11
O=C(c1cccnc1-c1ccoc1)N1C[C@H]2CC[C@@H]1C2	1.43
Cc1nnc(NCC(c2ccco2)N2CCCCC2)c(C#N)c1C (stereo not given)	32.9
CC1CCN(c2ncc3c(n2)CN(c2ccc(F)cc2)C3=O)CC1	12.4
Cn1ncc2c1NC(=O)CC2c1c(F)cccc1Cl (stereo not given)	20
CC(C)n1nc2c(cc1=O)CN(c1ncnc3sccc13)CC2	38.7
